# Data as given in PubChem BioAssay (NCATS).
# Unmarked numbers belong to inactive results. Records with an inconclusive call do not appear. A call without a number means that no potency is given here. Activity calls are given as the source filed them. Unless noted, the call rests on the fitted dose curve; in most records, active means well fitted curve in the direction sought with a large enough effect; inconclusive means small, poorly fitted or top-dose-only effect, or another doubt; inactive means no such curve, though single readings can be large; an effect the other way counts as inactive or inconclusive.
# Experiments:
# [1] = target: N-terminal Xaa-Pro-Lys N-methyltransferase 1 (Homo sapiens) (UniProt Q9BV86); test: qHTS Assay for Inhibitors of N-terminal methyltransferase 1 (NTMT1): LOPAC validation of the NTMT1 SAHH-coupled ThioGlo3 Assay (AID 1347143);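 further: SAH from peptide methylation measured as thiol fluorescence via SAHH coupling and ThioGlo3; potency means the concentration at half of the fitted maximal effect; nearly all actives have a fitted effect of over 70% in size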
# N-terminal Xaa-Pro-Lys N-methyltransferase 1 (Homo sapiens), sequence (Q9BV86 whole entry, looked up): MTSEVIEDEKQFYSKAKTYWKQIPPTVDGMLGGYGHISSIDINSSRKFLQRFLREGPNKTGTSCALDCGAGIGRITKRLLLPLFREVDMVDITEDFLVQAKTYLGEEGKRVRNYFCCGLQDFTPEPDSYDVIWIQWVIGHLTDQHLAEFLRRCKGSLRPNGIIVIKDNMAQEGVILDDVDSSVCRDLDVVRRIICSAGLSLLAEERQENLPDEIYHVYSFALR
# Procedure, shortened: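 Recombinant human NTMT1 (125nM) was pre-incubated 1 min at room temperature with compounds over a concentration range, then a mix of 100uM SAM, 10uM SAHH and 15uM ThioGlo3 (concentrations in added reagent) was added. ThioGlo3 fluorescence (ex 340/em 450nm) after 30 min was normalized to the initial reading.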
# Furin (Homo sapiens) = Furin (Homo sapiens) (UniProt P09958); test: Furin counterscreen qHTS for Zika virus inhibitors (AID 1347149); further: nearly all actives have a fitted effect of over 70% in size; further: potency means the concentration at half of the fitted maximal effect;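 on activity change, negative = inhibition: purified recombinant full-length human furin enzyme at 5 nM; fluorescence gain from furin cutting a BOC-RVRR-AMC peptide substrate over 15 min; top concentration of the series differs between compounds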
# Furin (Homo sapiens), sequence (P09958 whole entry, looked up): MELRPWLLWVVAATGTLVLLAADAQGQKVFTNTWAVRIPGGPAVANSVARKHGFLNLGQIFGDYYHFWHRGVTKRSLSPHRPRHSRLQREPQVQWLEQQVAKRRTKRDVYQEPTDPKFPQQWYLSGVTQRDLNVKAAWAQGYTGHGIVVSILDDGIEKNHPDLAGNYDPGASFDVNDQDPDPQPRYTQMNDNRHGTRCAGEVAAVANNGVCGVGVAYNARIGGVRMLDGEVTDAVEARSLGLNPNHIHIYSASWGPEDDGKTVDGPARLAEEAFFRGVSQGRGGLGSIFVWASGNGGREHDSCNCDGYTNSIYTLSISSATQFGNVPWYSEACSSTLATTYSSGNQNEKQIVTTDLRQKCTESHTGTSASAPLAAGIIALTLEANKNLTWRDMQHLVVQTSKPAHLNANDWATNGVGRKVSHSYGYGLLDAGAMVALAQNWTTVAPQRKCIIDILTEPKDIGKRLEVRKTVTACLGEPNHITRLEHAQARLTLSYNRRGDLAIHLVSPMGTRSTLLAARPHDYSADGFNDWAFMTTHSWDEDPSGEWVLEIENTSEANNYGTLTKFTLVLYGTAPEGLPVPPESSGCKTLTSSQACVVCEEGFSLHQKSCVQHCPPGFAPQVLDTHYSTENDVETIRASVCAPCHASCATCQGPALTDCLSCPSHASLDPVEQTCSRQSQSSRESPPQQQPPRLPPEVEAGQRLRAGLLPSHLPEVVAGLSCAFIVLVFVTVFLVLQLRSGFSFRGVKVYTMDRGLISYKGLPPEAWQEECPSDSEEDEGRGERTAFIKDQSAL
# Procedure, shortened: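 Fluorogenic cleavage of BOC-RVRR-AMC (2 microM final, Km ~15 µM) was monitored (ex 340, em 450 nm) at 37C after 15 min RT preincubation of 5 nM furin with compounds in HEPES pH 7.0 buffer with CaCl2 and Triton X-100. Percent inhibition was fitted to a 4-parameter Hill curve.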
# [2] = qHTS for Inhibitors of Plasmodium falciparum (CP250) proliferation (AID 504320)
# Procedure, shortened: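 Erythrocytes infected with P. falciparum line (0.3% parasitemia, 2.5% hematocrit final) incubated with compounds 72 h at 37 °C, 5% CO2; SYBR Green lysis buffer added, fluorescence read next day. Normalized to 0.29 uM artemisinin and DMSO.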
# [3] = target: Atrial natriuretic peptide receptor 1 (Homo sapiens) (UniProt P16066); test: Natriuretic polypeptide receptor (hNpr1) antagonism - Pilot CMLD screen (AID 1347052; calls by dose curve;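 further: HEK293 cells with hNpr1 stimulated by hNppA peptide at 0.1 nM; cGMP level read as GloSensor luciferase luminescence after agonist stimulation; series mostly up to about 9.2 µM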)
# Atrial natriuretic peptide receptor 1 (Homo sapiens), sequence (P16066 whole entry, looked up): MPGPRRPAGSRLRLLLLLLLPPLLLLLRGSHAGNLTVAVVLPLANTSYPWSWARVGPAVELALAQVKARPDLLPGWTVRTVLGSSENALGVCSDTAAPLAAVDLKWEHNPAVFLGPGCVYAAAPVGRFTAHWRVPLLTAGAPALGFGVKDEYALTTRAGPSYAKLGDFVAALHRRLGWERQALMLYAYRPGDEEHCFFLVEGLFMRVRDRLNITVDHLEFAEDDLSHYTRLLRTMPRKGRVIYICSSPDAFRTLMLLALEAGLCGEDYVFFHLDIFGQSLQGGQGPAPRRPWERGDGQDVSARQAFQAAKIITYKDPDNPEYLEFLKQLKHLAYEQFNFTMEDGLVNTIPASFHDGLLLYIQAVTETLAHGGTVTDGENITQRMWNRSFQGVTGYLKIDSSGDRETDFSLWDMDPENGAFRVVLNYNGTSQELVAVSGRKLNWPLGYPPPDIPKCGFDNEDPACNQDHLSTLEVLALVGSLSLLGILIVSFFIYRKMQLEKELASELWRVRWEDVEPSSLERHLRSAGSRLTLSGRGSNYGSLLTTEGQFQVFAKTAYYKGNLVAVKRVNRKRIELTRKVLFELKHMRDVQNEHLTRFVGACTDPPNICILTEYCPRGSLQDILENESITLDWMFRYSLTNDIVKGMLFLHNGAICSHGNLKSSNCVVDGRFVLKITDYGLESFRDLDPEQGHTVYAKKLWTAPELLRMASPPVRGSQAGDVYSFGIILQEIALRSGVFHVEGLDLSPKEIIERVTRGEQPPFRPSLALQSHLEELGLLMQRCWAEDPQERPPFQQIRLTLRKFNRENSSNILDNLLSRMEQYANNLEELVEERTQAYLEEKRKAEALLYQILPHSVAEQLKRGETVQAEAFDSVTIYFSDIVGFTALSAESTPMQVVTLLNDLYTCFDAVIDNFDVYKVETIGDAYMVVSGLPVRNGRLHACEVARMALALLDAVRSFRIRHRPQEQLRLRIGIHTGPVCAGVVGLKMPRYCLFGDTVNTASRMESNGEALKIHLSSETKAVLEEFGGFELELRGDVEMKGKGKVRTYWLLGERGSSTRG
# [4] = target: Cytochrome P450 2C9 (Homo sapiens) (UniProt P11712); test: qHTS Assay for Inhibitors and Substrates of Cytochrome P450 2C9 (AID 883); further: nearly all actives have a fitted effect of over 60% in size
# Cytochrome P450 2C9 (Homo sapiens), sequence (P11712 whole entry, looked up): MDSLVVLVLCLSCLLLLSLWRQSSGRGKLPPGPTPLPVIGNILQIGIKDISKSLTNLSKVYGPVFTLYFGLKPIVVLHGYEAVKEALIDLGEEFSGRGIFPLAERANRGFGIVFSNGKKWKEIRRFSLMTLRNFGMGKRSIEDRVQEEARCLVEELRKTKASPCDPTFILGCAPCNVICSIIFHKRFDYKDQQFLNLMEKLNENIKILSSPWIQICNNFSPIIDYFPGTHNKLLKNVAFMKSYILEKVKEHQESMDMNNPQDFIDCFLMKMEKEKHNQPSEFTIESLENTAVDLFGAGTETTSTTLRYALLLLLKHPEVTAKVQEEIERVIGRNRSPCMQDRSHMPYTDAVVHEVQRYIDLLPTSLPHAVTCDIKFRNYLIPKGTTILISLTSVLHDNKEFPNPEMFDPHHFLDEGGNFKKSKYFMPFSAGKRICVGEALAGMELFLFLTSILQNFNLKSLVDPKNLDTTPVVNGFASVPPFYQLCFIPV
# Procedure, shortened: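 Signal: luciferase luminescence reporting luciferin produced by CYP2C9. Conditions: 10nM enzyme, Luciferin-H 100uM at KM, 25mM KPO4, 37C, 60 min NADPH-driven reaction. Reference: 57uM sulphaphenazole as 100% inhibition.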
# [5] = target: Cytochrome P450 3A4 (Homo sapiens) (UniProt P08684); test: qHTS Assay for Inhibitors and Substrates of Cytochrome P450 3A4 (AID 884); further: potency means the concentration at half of the fitted maximal effect; nearly all actives have a fitted effect of over 50% in size
# Cytochrome P450 3A4 (Homo sapiens), sequence (P08684 whole entry, looked up): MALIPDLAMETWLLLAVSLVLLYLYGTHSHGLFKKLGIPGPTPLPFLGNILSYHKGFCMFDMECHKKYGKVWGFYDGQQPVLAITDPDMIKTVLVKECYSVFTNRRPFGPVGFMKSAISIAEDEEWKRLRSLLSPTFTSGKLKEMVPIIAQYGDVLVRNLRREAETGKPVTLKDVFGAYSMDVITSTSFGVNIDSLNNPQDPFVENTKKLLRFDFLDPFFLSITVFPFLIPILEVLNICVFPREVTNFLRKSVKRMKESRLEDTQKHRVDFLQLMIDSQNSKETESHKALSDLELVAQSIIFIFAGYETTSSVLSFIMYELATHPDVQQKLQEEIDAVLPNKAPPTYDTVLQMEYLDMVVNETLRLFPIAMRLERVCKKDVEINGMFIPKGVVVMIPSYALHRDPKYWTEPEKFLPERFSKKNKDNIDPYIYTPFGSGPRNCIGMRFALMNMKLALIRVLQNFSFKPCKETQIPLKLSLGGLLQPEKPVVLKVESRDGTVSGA
# Procedure, shortened: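 20 nM human CYP3A4 with 25 uM Luciferin-PPXE (at KM) in 200 mM KPO4, preincubated 10 min with compound; NADPH regeneration started a 60 min RT reaction. Luciferin detected by luminescence, normalized to 57 uM ketoconazole as full inhibition.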
# [6] = target: Cytochrome P450 3A4 (Homo sapiens) (UniProt P08684); test: qHTS Assay for Activators of Cytochrome P450 3A4 (AID 885); further: nearly all actives have a fitted effect of over 65% in size
# Procedure, shortened: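 Human CYP3A4 (20 nM) with Luciferin-PPXE at 25 uM (its KM) in 200 mM KPO4; 10 min compound preincubation, then NADPH regeneration and 60 min reaction at RT. Luciferin read by luminescence; normalized to 57 uM ketoconazole full inhibition.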
# [7] = target: Cytochrome P450 2D6 (Homo sapiens) (UniProt P10635); test: qHTS Assay for Inhibitors and Substrates of Cytochrome P450 2D6 (AID 891);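 further: luciferin methyl ether substrate demethylated by CYP2D6 with NADPH regeneration; nearly all actives have a fitted effect of over 60% in size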
# Cytochrome P450 2D6 (Homo sapiens), sequence (P10635 whole entry, looked up): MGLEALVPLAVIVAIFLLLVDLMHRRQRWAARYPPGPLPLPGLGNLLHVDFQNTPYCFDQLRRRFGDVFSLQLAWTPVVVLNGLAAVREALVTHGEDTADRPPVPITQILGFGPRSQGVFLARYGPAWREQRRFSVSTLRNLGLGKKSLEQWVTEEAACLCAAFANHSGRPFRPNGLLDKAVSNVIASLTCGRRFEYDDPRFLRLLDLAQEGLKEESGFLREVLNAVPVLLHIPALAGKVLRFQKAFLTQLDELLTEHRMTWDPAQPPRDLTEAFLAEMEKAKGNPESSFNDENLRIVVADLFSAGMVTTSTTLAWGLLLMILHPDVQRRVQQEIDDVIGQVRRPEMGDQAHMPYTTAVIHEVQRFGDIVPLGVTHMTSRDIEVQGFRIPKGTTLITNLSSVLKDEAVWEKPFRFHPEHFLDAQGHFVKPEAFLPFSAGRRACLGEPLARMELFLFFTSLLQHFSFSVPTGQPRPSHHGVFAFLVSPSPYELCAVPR
# Procedure, shortened: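 Human CYP2D6 (5 nM) with 30 uM Luciferin-ME EGE (at Km) in 100 mM KPO4, compound preincubated 10 min, then NADPH regeneration system for 60 min at room temperature. Luciferin read by luminescence; normalized to 1.43 uM quinidine.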
# [8] = target: Cytochrome P450 2C19 (Homo sapiens) (UniProt P33261); test: qHTS Assay for Inhibitors and Substrates of Cytochrome P450 2C19 (AID 899); further: nearly all actives have a fitted effect of over 60% in size
# Cytochrome P450 2C19 (Homo sapiens), sequence (P33261 whole entry, looked up): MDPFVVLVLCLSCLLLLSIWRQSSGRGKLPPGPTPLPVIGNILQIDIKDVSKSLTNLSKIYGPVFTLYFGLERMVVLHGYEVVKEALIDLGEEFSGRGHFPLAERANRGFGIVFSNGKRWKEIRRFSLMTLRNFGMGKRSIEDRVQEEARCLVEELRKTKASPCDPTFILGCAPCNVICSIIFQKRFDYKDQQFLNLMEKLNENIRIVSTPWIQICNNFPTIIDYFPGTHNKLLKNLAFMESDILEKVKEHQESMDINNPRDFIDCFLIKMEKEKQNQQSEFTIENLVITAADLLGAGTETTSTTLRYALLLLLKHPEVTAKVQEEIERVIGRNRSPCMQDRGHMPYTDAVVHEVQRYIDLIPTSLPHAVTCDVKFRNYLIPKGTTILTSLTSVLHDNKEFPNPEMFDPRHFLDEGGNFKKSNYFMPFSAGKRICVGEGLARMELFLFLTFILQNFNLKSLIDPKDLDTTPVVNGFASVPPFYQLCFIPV
# Procedure, shortened: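 Signal comes from luciferase acting on luciferin released by CYP2C19-mediated hydroxylation of Luciferin-H EGE, 10uM (KM). Assay mix: 5nM enzyme, 50mM KPO4; 60 min at 37C with NADPH regeneration. Data normalized against 57uM ketoconazole.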
smiles,measurement,setting,value
CSc1nc(N)c2ncn([C@@H]3O[C@H](COP(=O)(O)OP(=O)(O)OP(=O)(O)O)C(O)[C@H]3O)c2n1 (some centres not stated),Potency,[1],50.1 µM (active)
NC(N)=Nc1ccc(O[C@H]2C[C@@H](Oc3ccc(N=C(N)N)cc3)[C@H](N=C(N)N)C[C@@H]2N=C(N)N)cc1,Potency,Furin (Homo sapiens),1.26 µM (active)
COc1ccc([C@]23Cc4cc(C#N)ccc4[C@H](O2)c2c(cc(C)n(-c4ccccc4)c2=O)O3)cc1,Potency,[2],inactive
same,Potency,[3],inactive
COc1ccc2c(c1)[C@@]1(OCCC=C[C@@H]1C)C(=O)N2Cc1ccccc1C(F)(F)F,Potency,[2],inactive
same,Potency,[3],inactive
O=S(=O)(N[C@H]1CO[C@H]2[C@@H]1OC[C@@H]2Nc1nccc(-c2ccc3c(c2)OCO3)n1)c1ccc2ccccc2c1,Potency,Furin (Homo sapiens),55.5 µM (active)
O=C(CSc1ncccc1C(=O)Oc1ccccc1Cl)Nc1ccc(C(F)(F)F)cc1Cl,Potency,Furin (Homo sapiens),inactive
CCOc1ccc(C(=O)Nc2cccc(C(=O)OCc3cc(=O)n4nc(C5CC5)sc4n3)c2)cc1,Potency,Furin (Homo sapiens),52.7 µM (active)
COCCN1C(=O)C2=C(C1=O)C1N(C)c3ccccc3[C@@]13C[C@@H](CO)N(C(=O)c1ccc(Br)cc1)C3=N2 (some centres not stated),Potency,[2],inactive
same,Potency,[3],inactive
CC(C)C(NC(=O)C(CCCN=C(N)N)NC(=O)NC(Cc1ccccc1)C(=O)O)C(=O)NC(C=O)CCCN=C(N)N (configuration not stated),Potency,Furin (Homo sapiens),11.2 µM (active)
CC(C)=CCC1(CC=C(C)C)C(=O)C(C(=O)c2ccccc2)=C2OC(C)(C)CCC2(CC=C(C)C)C1=O (configuration not stated),"activity change, negative = inhibition",[4],-24.2% [at 11.4 µM]
same,Potency,[5],3.98 µM (active)
same,"activity change, positive = activation",[6],-69.3% [at 11.4 µM]
same,"activity change, negative = inhibition",[7],20.1% [at 11.4 µM]
same,"activity, negative = inhibition",[8],-5.29% [at 11.4 µM]
same,Potency,[3],inactive
C[C@@H]1[C@H](c2ccccc2)c2cc3ccccc3nc2C(=O)C[C@@H]1C(=O)N1CCCC1,Potency,[2],inactive
same,Potency,[3],inactive
C[C@H]1CC[C@H]2C(=O)N(Cc3ccc(Cl)cc3)C[C@H](O)CN2[C@H]1c1ccc(Br)cc1,Potency,[2],inactive
same,Potency,[3],inactive
